In the library only some 4.8% were active in any assay of this set; here they are far more common.
S2 tox = cell viability loss in ATXN counter-screen | S2 cells (HEK-293 line with an ATXN2-luciferase reporter) viability, CellTiter-Fluor protease fluorescence, 24 h | Potency, µM (top dose mostly 56.7 µM), actives largely listed as cytotoxic | hit rate 0.49% among 400,000 | AID 651635; also: potency is read from the fitted curve at half-maximal effect; nearly all actives have a fitted effect of over 40% in size
ATXN2 expr inh = ATXN2 expression inhibition; HEK-293 ATXN2-luciferase reporter, luminescence, 24 h; Potency, µM (highest dose often 57 µM), without a hit: at the highest dose activity change, negative = inhibition, actives largely listed as inhibitors; hit rate 0.72% among 360,000; AID 1745845; also: potency is read from the fitted curve at half-maximal effect; % is scaled to controls: 0 for no effect and ±100 for the full control effect; nearly all actives have a fitted effect of over 55% in size
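qHTS (up to 57 uM final) was run with 24 h compound exposure of reporter cells at 37 °C. Each well was multiplexed: SteadyGlo luminescence measured ATXN2-luciferase expression after a fluorogenic Gly-Phe-AFC viability readout (25 uM final).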
D3 ag = activates the human D3 dopamine receptor; P35462; D3R DiscoveRx beta-arrestin cells, luminescence, 90 min; max activation, %; hit rate 0.58% among 410,000; AID 652048; in the data active = max activation above about 30%; also: 0% is about no effect
Target sequence (P35462 whole entry, looked up): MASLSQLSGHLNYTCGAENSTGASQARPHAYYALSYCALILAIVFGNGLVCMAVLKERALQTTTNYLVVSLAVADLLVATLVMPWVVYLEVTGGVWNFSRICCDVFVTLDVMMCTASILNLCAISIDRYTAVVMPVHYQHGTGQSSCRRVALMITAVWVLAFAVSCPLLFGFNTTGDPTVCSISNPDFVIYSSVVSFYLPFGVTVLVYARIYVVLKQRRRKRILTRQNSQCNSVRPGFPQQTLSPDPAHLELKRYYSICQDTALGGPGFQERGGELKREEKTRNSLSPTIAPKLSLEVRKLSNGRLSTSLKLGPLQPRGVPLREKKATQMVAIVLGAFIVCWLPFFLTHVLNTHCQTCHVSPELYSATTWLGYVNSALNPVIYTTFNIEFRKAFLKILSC
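Agonist mode: compounds and dopamine controls were applied to plated cells for 90 min at 37 degrees C after an overnight attachment at 1500 cells/well. Luminescent read-out followed 30 - 60 minutes at room temperature with DiscoveRx detection reagent.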
DRD3 antagonist = D3 dopamine receptor (human) antagonism; max response, negative = inhibition, %; hit rate 2.5% among 360,000; D3R cells, DiscoveRx beta-arrestin luminescence, antagonist mode; active compounds read low; P35462; in the data active = max response below about -50%; inconclusive = no clear call, values can overlap the other calls; also: % is scaled to controls: 0 for no effect and ±100 for the full control effect
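Cells plated overnight at 1500 cells/well, then exposed to library compounds with dopamine controls for 90 minutes at 37 degrees C. DiscoveRx reagent added for 30–60 minutes at room temperature; luminescence read, quantitative HTS format.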
TGFb inhibitor = blocks TGF-b signaling; AID 588855; hit rate 1.2% among 410,000; HepG2 CAGA-GFP TGF-b/SMAD3 reporter, GFP fluorescence, 18 h; TGF-beta stimulated, 500 pg/mL final; Potency, µM (highest dose often 46.1 µM), inactives show at the highest dose activity, negative = inhibition, hits mostly inhibitors; also: potency is read from the fitted curve at half-maximal effect; % is scaled to controls: 0 for no effect and ±100 for the full control effect; nearly all actives have a fitted effect of over 65% in size
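HEPG2 CAGA-GFP, 1000 cells/well; 2 h settle, 37 C; cpd via pin tool; TGF-b 500 pg/mL final; 18 h, 37 C; GFP imaging ex488/em500-530; %Activity normalised to -TGF-b and +DMSO controls; CRC fit, curve class.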
HepG2 tox = kills HepG2 cells in TGF-b inhibitor counter-screen; HepG2 CAGA-GFP viability, ATP luminescence, 18 h; Potency, µM (highest dose often 46.1 µM), for inactives: top-dose activity change, negative = cytotoxicity, hits mostly cytotoxic; hit rate 0.76% among 410,000; AID 588856; also: potency is read from the fitted curve at half-maximal effect
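CellTiter-Glo luminescence gave cytotoxicity after 18 hours at 37 degrees C. The cells were HepG2 CAGA-GFP in 1% FBS DMEM, stimulated with 500 pg/mL TGF-beta after compound addition. %Activity was normalised to no-cell wells (complete cell-killing) and DMSO (no toxicity), and curves were fitted and classified.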
Numbers without * were called inactive; i = inactive; u = inconclusive; x = no result given; ! = not confirmed by another sample; [ ] = dose if it differs, or a comment. Unless noted, calls follow the shape of the dose curve; as a rule, active = well fitted curve in the direction sought with a large enough effect; inconclusive = small, poorly fitted or top-dose-only effect, or another doubt; inactive = no such curve, though single readings can be large; an effect the other way counts as inactive or inconclusive.

SMILES	S2 tox	ATXN2 expr inh	D3 ag	DRD3 antagonist	TGFb inhibitor	HepG2 tox
COc1ccc(CC(N)c2csc(NC(=O)c3cc(C(C)(C)C)nn3Cc3ccccc3)n2)cc1 (stereo not given)	i	u	5	16	u	11µM*
Cc1ccc(-c2nc(NCCCN(C)C)c3ccccc3n2)cc1	i	x	-2	-12	-2%	-40%
O=[N+]([O-])c1cc(S(=O)(=O)Nc2ccccc2)ccc1N1CCN(c2ccc(O)cc2)CC1	u	-20%	-5	0	u	-18%
Cc1cc(C)c2c(n1)nn1c(C)c(CCC(=O)NCc3ccc(Cl)cc3)c(C)nc21	i	-3%	-4	x	-9%	-4%
O=C(CN1C(=O)COc2ccccc21)NCCCN1CCN(c2ccccc2F)CC1	i	2%	2	-91*	-7%	2%
Cc1ccc(C(=O)NCCN2CCC(n3c(=O)[nH]c4ccccc43)CC2)cc1	i	19%	-15	-106*	x	x
COc1cc(/C=N/Nc2cc(C)nc(NS(=O)(=O)c3ccc(C)cc3)n2)ccc1O	i	-6%	3	2	-5%	-15%
Cc1cc2c(cc1NS(=O)(=O)c1cccc(C#N)c1)n(C)c(=O)c(=O)n2C	i	14%	0	x	-8%	-3%
O=[N+]([O-])c1ccc(O)c(C2=NNC(c3ccccc3F)C2)c1 (stereo not given)	i	u	-47	-121*	13µM*	-38%
CC1(C)OC(=O)C2(Cc3ccc(Cl)cc3N3CCCCC32)C(=O)O1 (stereo not given)	x	x	x	x	1%	17%
CCN1CCN(C(=O)N[C@H](C(=O)N[C@@H]2C(=O)N3C(C(=O)O)=C(CSc4nnnn4C)CS[C@@H]23)c2ccc(O)cc2)C(=O)C1=O	i	8%[18.9 µM]	x	x	x	x
CCOC(=O)c1ccc(NC2=CC(=O)C(=O)c3ccccc32)cc1	u	-23%	1	-17	u	-22%
Cc1ccc(CCNC(=O)c2cc3sccc3n2Cc2ccc(F)cc2)cc1	i	-13%	-19	x	-4%	-11%
CCCCn1nnnc1C(c1ccccc1)N1CCCN(Cc2ccc(F)cc2)CC1 (stereo not given)	u	-14%	-13	-69*	x	x
COc1cc(C)ccc1OCCCCN1CC(C)OC(C)C1 (stereo not given)	i	-8%	-7	u	5%	2%
C=CC[C@H](CC(=O)N[C@H](CO)Cc1ccccc1)C(=O)N[C@@H](COC(=O)[C@@H](CC=C)CC(=O)OC(C)(C)C)Cc1c[nH]c2ccccc12	x	u	6	18	11µM*	-102%
COCCOC(=O)C1=C(C)NC(=O)N(C(C)=O)C1c1ccc(Cl)cc1 (stereo not given)	i	-1%	-7	-102*	2%	-2%
Cc1ccc2oc(-c3cccc(NC(=O)c4sc5c([N+](=O)[O-])cccc5c4Cl)c3)nc2c1	i	3%	-4	x	-18%	-13%
Cc1ccc(-c2cc(C(F)F)n3ncc(C(=O)N4CCN(c5ccccn5)CC4)c3n2)cc1	u	-36%	0	4	-13%	-24%
O=C(CN1CCN(c2ccc(O)cc2)CC1)Nc1ccc(S(=O)(=O)N2CCCC2)cc1	i	-26%	98*	9	9%	-26%
COc1ccc(CNC(=O)c2cnn(-c3nccc(-c4ccco4)n3)c2C)cc1OC	i	x	x	x	x	x
CCN(CC)C(=O)[C@H]1C[C@H](CC(=O)NCc2ccco2)C(=O)N2CCc3c([nH]c4ccc(Cl)cc34)[C@]12C	i	-15%	-19	-26	u	-9%
COc1ccc(Cl)cc1-c1cc(C(=O)Nc2ccc(Br)cc2)[nH]n1	i	u	-22	-76*	u	-14%
C=CCn1c(SCC(=O)Nc2sccc2C(N)=O)nc2ccc(Cl)cc2c1=O	i	u	19	106	-17%	-24%
Cc1cc(C)cc(NS(=O)(=O)c2ccc3[nH]cc(C(=O)NCc4ccccc4Cl)c(=O)c3c2)c1	u	-37%	7	x	13µM*	-36%
SMILES	S2 tox	ATXN2 expr inh	D3 ag	DRD3 antagonist	TGFb inhibitor	HepG2 tox
COc1ccc(N2CCN(CCCNC(=O)c3ccc(CS(=O)(=O)c4ccc(OC)cc4)o3)CC2)cc1	u	-14%	18	-11	-4%	-16%
CCCn1c2ccccc2c2cnn(CC(=O)NCCCN3CCN(c4ccccc4)CC3)c(=O)c21	u	u	4	-83*	u	-33%
COCc1c(C(=O)N2CCN(C(C)C)CC2)cnn1-c1nccc(-c2cc(C)sc2C)n1	i	x	x	x	x	x
Cc1oc(-c2ccc(Cl)cc2)nc1CN1CCCC(C(=O)NCCc2ccccc2)C1 (stereo not given)	u	-2%	-18	x	7.1µM*	-21%
COc1ccc(Cl)cc1C(=O)NNC(=O)COC(=O)CCN=C1NS(=O)(=O)c2ccccc21	u	-6%	-65	-108*	0%	-3%
CC(=O)c1cc(CN2CCN(Cc3ccc(C)cc3)C(CCO)C2)cs1 (stereo not given)	i	x	-4	-86*	-2%	-15%
CCOCCCNC(=O)C(c1ccccc1)N(Cc1cccs1)C(=O)c1ccc(NC(C)=O)cc1 (stereo not given)	u	-14%	-5	x	u	4%
COc1ncccc1C(=O)N1CCC(n2nccc2NC(=O)CC(C)C)CC1	i	9%	-11	-52*	-2%	6%
CC(=O)c1cc(-c2ccc(F)cc2)n(CCC(=O)Nc2nc3c(C)cccc3s2)c1C	x	x	4	x	0%	-22%
CN(C)CCCn1c2c3ccccc3ccc2c2oc(=O)c3ccccc3c21	u	u	-4	10	8.9µM*	10µM*!
O=C(NCC(c1ccco1)S(=O)(=O)c1ccc(Cl)cc1)c1ccccc1F (stereo not given)	i	12%	10	x	-17%	-1%
Cc1nn(C)c2c1c(-c1ccccc1)cc(=O)n2Cc1ccccc1Cl	i	9%	6	x	9%	-3%
CCc1ccc2ncc(S(=O)(=O)c3ccc(C)c(C)c3)c(N3CCCC3)c2c1	i	-4%	-2	-56*	u	18%
O=C(CNC(=O)c1cccc(F)c1)N/N=C/c1cc(Br)ccc1OC(=O)/C=C/c1ccco1	i	28µM*	-7	-25	u	-26%
COCc1ccc(C(=O)N2CCOc3c(cc(-c4cc(C)c5cccc(OC)c5n4)cc3OC)C2)o1	i	x	x	x	x	x
CC1CC(C)CN(CCCNC(=O)c2cc3c(=O)[nH]c4ccccc4c3n2C)C1 (stereo not given)	i	x	-3	-64*	3%	-33%
COc1cc(C(=O)NC2CCN(C)CC2)ccc1Nc1ncc2c(n1)N(C1CCCCC1)CCC(=O)N2C	u	0%	-40	2	u	13µM*
c1ccc(CCNc2ncnc3scc(C4COc5ccccc5O4)c23)cc1 (stereo not given)	i	-27%	21	-13	16µM*	-47%
O=C(O)c1ccc2nc(-c3ccccc3)sc2c1	i	8.9µM*	-5	0	-3%	-1%
CCOc1ccc(Br)cc1S(=O)(=O)Nc1cccc(S(=O)(=O)N(C)c2ccccc2)c1	i	-7%	-6	-25	11µM*	-31%
CCOC(=O)c1cc(-c2ccc(OC)cc2)n(CCC(=O)Nc2cccc(C(C)=O)c2)c1C	x	x	-3	x	-5%	-23%
CCS(=O)(=O)c1nc(S(=O)(=O)c2ccc(Cl)cc2)c(N2CCN(C)CC2)s1	i	-4%	-20	-75*	-2%	-7%
CC(C)C1C(=O)Nc2ccc(S(=O)(=O)NCCc3ccc(Cl)cc3)cc21 (stereo not given)	i	u	-8	x	u	-49%
